Activity calls are given as the source filed them.

The nature of test [1]: small molecules captured by biotinylated probe aFSTL3 – biochemical, small-molecule microarray, fluorescence 635/667, stem cell growth factor project, primary screen (AID 1064).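 Note: measures binding of the biotinylated anti-FSTL3 antibody to printed compounds.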 Particulars: higher = more signal.
Test [2] is described as follows: binders from COS7 lysate, DM2A8 probe, primary screen, torsin A project, cell lysate, small-molecule microarray, fluorescence 635/667 (AID 1065). The note with it: higher = more signal, COS7 lysate expressing mutant human TOR1A.
A short description of test [3]: small molecules captured by biotinylated probe aFGF2 – biochemical, small-molecule microarray, fluorescence 635/667, stem cell growth factor project, primary screen (AID 1067).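 Note: measures binding of biotinylated aFGF2 protein to printed compounds on slides; z-score merges feature fluorescence and signal-to-noise across triplicate slides.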 Particulars: higher = more signal.
Test [4] is described as follows: small molecules captured by biotinylated probe aFGF10 – biochemical, small-molecule microarray, fluorescence 635/667, stem cell growth factor project, primary screen (AID 1071).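 Note: score merges 667 nm spot intensity and signal to noise from triplicate slides.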 Particulars: higher = more signal.
Test [5] concerns the target Neurogenic locus notch homolog protein 2 (Homo sapiens) (UniProt Q04721). Description: small molecules binding Notch2 protein – biochemical, small-molecule microarray, 635 nm fluorescence, stem cell growth factors, primary screen (AID 1073). The note with it: higher = more signal.
Test [6] addresses Pro-neuregulin-1, membrane-bound isoform (Homo sapiens) (UniProt Q02297). Briefly: small molecules binding neuregulin-1 protein – biochemical, small-molecule microarray, fluorescence 635/667, psychiatric disease protein project, primary screen (AID 1075).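 Note: score combines 667 nm spot fluorescence with signal to noise.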 Particulars: NRG1 binding, 635 nm fluorescence, higher = more signal.
For test [7], the system named is Neuregulin-1 EGF-like domain. Description: small molecules binding NRG1 EGF domain – biochemical, small-molecule microarray, 635 nm fluorescence, primary screen (AID 1081).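 Note: binding of the protein to compounds printed on small-molecule microarray slides.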 The note with it: higher = more signal.
Test [8] is described as follows: FRG1 expression reporter modulators in myotubes – cell-based, C2C12 myotubes, firefly/Renilla luciferase, luminescence, FRG1 inhibition for FSHD, primary screen (AID 1084). Particulars: FRG1 promoter luciferase, higher = more signal, called active from +8 up or from −8 down.
A short description of test [9]: small molecules captured by biotinylated probe aFST – biochemical, small-molecule microarray, fluorescence 635/667, stem cell growth factor project, primary screen (AID 1086).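 Note: score merges 667 nm fluorescence with signal-to-noise of each printed compound spot.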 The note with it: higher = more signal.
Test [10] in a line: binders of probe aHhip on microarray, primary screen, stem cell growth factor project, biochemical, small-molecule microarray, fluorescence 635/667 (AID 1087).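 Note: score merges spot fluorescence at 667nm with spot signal to noise ratio.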 Particulars: higher = more signal.
The test system of test [11] is PRMT1 (protein arginine N-methyltransferase 1). Briefly: small molecules binding arginine methyltransferase PRMT1 – biochemical, small-molecule microarray, 635 nm fluorescence, primary screen (AID 1088).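 Note: binding of Prmt1 protein to compounds spotted on small-molecule microarray slides.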 The note with it: higher = more signal.
A short description of test [12]: growth effects on S. cerevisiae YJM789 – YJM789 clinical isolate, OD600, 24 h, basal, primary screen (AID 1089).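 Note: growth of clinical yeast isolate S. cerevisiae YJM 789 seeded 1000 cells per well; test concentration not given here.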 The note with it: higher = more signal, called active from +8 up or from −8 down.
Test [13] in a line: S. pombe growth modifiers, basal conditions – strain 972, OD600, 24 h, no modulator, primary screen (AID 1090).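 Note: basal condition with compound alone and no growth modifier present; test concentration not given here.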 Particulars: S. pombe 972 growth, higher = more signal, called active from +8 up or from −8 down.
Test [14] is described as follows: budding yeast growth modifiers under rapamycin – strain BY4716, OD600, 96 h, primary screen (AID 1091). Note: test concentration not given here. The note with it: S. cerevisiae BY4716 + rapamycin, higher = more signal, called active from +8 up or from −8 down.
For test [15], the target named is Torsin-1A-interacting protein 2 (Homo sapiens) (UniProt Q8NFQ8). Description: small molecules binding lysate-expressed LULL1 – cell lysate, human LULL1 lysate, 635/667 nm fluorescence, primary screen (AID 1092).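 Note: score merges per-feature 667 nm fluorescence with signal-to-noise.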 Particulars: small-molecule microarray, hLULL1 lysate binding, 635 nm fluorescence; higher = more signal.
The nature of test [16]: optical density change of DRC41 E. coli – strain DRC41, OD650, 24 h, E. coli filamentation project, primary screen (AID 1093).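 Note: MC1000 strain lacking acrAB efflux and sulA so SOS filamentation is blocked; test concentration not given here.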 Particulars: E. coli DRC41 growth, higher = more signal, called active from +8 up or from −8 down.
Test [17] is described as follows: probe aLefty2 binding to arrayed compounds – biochemical, biotinylated probe, 635/667 nm fluorescence, primary screen (AID 1094).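 Note: score merges spot fluorescence near 667 nm with spot signal-to-noise ratio.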 Particulars: small-molecule microarray, higher = more signal.
The test system of test [18] is Noggin (protein binding on small-molecule microarray). Briefly: small molecules binding Noggin protein – biochemical, 635/667 nm fluorescence, primary screen (AID 1095).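 Note: score merges 667 nm feature fluorescence with signal to noise over triplicate slides.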 The note with it: 635 nm fluorescence, higher = more signal.
Test [19] has as its target Neurogenic locus notch homolog protein 3 (Homo sapiens) (UniProt Q9UM47). Description: small molecules binding NOTCH3 protein – biochemical, 635/667 nm fluorescence, primary screen (AID 1096). The note with it: small-molecule microarray, 635 nm fluorescence, higher = more signal.
Test [20] can be described thus: probe aEGFR binding to arrayed compounds – biochemical, biotinylated probe, 635/667 nm fluorescence, primary screen (AID 1097).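 Note: probe is a biotinylated anti-EGFR antibody binding compounds printed on slides; score combines fluorescence near 667 nm and signal to noise of each spot.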 The note with it: small-molecule microarray, higher = more signal.

Sequence of Torsin-1A-interacting protein 2 (Homo sapiens) (Q8NFQ8 whole entry, looked up): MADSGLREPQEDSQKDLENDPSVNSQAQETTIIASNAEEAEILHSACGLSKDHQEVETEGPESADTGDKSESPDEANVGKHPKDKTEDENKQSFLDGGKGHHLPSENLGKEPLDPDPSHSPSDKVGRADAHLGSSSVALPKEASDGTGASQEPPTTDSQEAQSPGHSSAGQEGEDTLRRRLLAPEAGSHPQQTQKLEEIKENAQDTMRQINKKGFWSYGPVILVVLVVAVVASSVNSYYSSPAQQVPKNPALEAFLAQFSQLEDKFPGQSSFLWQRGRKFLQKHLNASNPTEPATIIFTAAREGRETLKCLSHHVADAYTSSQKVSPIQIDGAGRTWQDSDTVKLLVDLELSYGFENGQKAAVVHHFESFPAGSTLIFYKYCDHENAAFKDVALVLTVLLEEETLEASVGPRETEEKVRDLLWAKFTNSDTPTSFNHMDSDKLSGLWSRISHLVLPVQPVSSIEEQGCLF
Sequence of Neurogenic locus notch homolog protein 3 (Homo sapiens) (Q9UM47 whole entry, looked up): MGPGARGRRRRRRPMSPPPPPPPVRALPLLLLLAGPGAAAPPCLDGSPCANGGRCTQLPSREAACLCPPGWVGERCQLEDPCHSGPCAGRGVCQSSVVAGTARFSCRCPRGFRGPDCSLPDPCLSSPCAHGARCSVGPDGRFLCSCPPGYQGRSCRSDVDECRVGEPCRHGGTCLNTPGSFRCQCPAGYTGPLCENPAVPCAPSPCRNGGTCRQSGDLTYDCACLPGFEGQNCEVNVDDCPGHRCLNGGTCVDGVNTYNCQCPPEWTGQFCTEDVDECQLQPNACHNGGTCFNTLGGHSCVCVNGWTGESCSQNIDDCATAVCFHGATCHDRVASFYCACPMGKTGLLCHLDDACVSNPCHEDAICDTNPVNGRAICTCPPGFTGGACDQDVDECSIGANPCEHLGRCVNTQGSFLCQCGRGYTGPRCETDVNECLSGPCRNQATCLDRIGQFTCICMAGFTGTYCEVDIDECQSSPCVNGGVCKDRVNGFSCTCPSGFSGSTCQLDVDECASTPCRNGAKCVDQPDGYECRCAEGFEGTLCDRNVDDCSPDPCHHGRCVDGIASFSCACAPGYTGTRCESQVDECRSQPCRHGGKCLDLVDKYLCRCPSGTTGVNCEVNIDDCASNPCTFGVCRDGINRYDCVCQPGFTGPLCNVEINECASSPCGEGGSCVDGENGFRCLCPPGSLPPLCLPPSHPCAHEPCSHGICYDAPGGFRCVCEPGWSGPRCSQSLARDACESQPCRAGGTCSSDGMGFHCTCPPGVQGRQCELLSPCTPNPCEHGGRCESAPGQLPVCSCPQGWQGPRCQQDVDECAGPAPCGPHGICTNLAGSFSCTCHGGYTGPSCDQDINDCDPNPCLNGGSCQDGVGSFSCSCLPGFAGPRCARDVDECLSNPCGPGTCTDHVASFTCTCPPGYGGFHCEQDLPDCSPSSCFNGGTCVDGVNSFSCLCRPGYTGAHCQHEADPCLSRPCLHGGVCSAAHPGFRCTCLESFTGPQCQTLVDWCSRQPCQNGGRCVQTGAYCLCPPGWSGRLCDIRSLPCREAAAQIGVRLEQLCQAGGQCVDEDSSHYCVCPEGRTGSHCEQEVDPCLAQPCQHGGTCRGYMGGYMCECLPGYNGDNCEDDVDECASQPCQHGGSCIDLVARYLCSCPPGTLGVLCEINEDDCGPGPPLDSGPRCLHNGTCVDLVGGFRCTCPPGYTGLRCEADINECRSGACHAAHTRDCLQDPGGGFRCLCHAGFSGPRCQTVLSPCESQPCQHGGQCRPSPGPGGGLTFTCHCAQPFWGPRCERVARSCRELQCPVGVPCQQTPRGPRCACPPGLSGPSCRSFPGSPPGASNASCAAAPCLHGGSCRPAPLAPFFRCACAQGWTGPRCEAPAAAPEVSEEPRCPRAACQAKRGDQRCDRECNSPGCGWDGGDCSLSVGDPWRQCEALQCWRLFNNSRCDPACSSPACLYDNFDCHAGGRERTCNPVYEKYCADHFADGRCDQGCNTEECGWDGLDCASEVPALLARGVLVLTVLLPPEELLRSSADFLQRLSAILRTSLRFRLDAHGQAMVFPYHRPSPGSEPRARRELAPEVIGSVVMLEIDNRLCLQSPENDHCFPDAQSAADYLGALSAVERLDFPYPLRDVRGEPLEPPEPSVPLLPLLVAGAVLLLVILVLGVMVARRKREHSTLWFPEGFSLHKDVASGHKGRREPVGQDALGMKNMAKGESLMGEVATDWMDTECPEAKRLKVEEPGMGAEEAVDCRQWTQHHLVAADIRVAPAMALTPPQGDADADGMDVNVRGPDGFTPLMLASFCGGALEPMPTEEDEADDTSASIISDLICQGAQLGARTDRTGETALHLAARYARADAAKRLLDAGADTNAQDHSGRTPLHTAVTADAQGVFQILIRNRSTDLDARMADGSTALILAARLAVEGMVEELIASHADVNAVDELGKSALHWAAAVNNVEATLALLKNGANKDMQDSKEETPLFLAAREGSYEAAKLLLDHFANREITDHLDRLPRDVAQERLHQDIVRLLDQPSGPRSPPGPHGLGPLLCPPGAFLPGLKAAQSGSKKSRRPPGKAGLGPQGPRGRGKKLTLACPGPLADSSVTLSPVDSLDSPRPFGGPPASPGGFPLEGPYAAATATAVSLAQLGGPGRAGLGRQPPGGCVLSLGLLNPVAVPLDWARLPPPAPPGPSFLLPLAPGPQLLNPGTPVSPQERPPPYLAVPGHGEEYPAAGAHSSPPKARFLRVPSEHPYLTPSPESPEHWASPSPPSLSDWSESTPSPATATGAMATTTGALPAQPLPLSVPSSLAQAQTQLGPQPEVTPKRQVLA
Sequence of Pro-neuregulin-1, membrane-bound isoform (Homo sapiens) (Q02297 whole entry, looked up, the tested form may be a part, canonical isoform): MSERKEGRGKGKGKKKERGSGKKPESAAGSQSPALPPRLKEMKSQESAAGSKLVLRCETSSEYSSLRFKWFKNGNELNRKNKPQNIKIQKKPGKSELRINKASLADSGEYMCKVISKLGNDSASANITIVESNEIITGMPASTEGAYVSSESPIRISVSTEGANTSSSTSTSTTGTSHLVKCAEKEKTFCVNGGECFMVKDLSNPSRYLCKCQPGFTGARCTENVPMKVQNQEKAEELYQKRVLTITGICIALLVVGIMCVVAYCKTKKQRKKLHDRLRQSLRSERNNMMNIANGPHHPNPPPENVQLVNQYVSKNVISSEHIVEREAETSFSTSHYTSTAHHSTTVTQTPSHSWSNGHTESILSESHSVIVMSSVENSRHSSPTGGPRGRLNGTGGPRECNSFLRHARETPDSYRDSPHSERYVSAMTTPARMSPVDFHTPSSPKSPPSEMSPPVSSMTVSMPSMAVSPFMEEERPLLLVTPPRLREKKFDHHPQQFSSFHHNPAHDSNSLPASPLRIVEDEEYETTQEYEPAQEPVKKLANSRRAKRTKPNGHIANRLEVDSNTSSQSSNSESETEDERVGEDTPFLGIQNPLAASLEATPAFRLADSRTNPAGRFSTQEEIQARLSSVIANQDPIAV

Consider `CCOC(=O)C1=CC[C@@H](c2ccc(F)cc2)N(S(=O)(=O)c2ccc(C)cc2)[C@H]1c1ccc([N+](=O)[O-])cc1`, for which the composite z-score in test [1] was -0.283; in [2] it was -0.237; in [3], -0.0277; in test [4], 0.639; in test [5], 1.26; in test [6] it was 1.1. Also, the composite z-score in test [7] was 1; in test [9], 0.919; in test [10], -0.0645; in test [11], 0.518; in test [15] it was 2.5; in [17], 0.0322. Also, the composite z-score in [18] was -0.234; in [19], 0.73; in test [20] it was -0.0409. Besides, the z-score is -0.507 (inactive) in test [8]; 0.342 (inactive) in test [12]; 1.32 (inactive) in [13]; 6.03 (inactive) in test [14]; 0.543 (inactive) in test [16].

As to `C#CCN=C(N)N`, the composite z-score is -0.504 in test [1]; 0.147 in test [2]; -0.127 in [3]; 0.209 in test [4]; 0.389 in test [5]; 0.748 in test [6]. The composite z-score in [7] was 1.01; in test [9] it was 0.224; in test [10] it was -0.226; in test [11], 0.21; in test [15], 0.737; in test [17], -0.18. The results for the composite z-score in [18], in test [19] and in [20] were 0.759, 0.562 and 0.0768, respectively. For the same molecule, the z-score is 0.007 (inactive) in test [8]; -0.303 (inactive) in test [12]; -0.349 (inactive) in test [13]; -0.247 (inactive) in test [14]; -0.291 (inactive) in test [16].

Regarding `COC(=O)[C@@]1(Cc2ccc(F)cc2)[C@H]2c3cc(C(=O)N(C)C)n(CCN4CCOCC4)c3C[C@H]2CN1C(=O)c1ccccc1`, the composite z-score in test [1] was 0.59; in test [2], -0.141; in test [3], 0.0141; in test [4], 0.58; in test [5] it was 1.63; in test [6] it was 1.51. In addition, the composite z-score turned out to be 0.654 in [7]; 0.416 in [9]; 0.664 in [10]; 0.101 in [11]; 2.5 in test [15]; 0.246 in test [17]. For the same molecule, the composite z-score in test [18] is -0.539; in test [19], 0.417; in test [20], 0.865. The z-score was 1.56 (inactive) in test [8]; 0.218 (inactive) in [12]; 0.323 (inactive) in test [13]; 0.0727 (inactive) in test [14]; 0.176 (inactive) in test [16].

Consider `COCCOC(=O)N1C(=O)[C@@]2(c3cc(C#CC4=CCCCC4)ccc31)[C@H](c1ccccc1OCCO)N1[C@H](c3ccccc3)[C@H](c3ccccc3)OC(=O)[C@H]1[C@@H]2C(N)=O`, for which the composite z-score in test [1] is -0.42; in test [2] it was 0.599; in test [3], 0; in test [4], 0.525; in test [5], 0.931; in test [6], -0.253. Moreover, the composite z-score is 1.05 in test [7]; 0.366 in test [9]; -0.217 in test [10]; 1.56 in test [11]; 1.66 in test [15]; -0.107 in [17]. Moreover, the composite z-score in test [18] was 1.39; in test [19], 1.1; in test [20], -0.0211. Further, the z-score in [8] was -0.89 (inactive); in test [12], 0.05 (inactive); in [13], -0.96 (inactive); in test [14], 1.69 (inactive); in test [16], 2.66 (inactive).

On to `COCCOC(=O)N1C(=O)[C@@]2(c3cc(C#CCCO)ccc31)[C@H](c1ccc(O)cc1)N1[C@H](c3ccccc3)[C@H](c3ccccc3)OC(=O)[C@H]1[C@@H]2C(=O)N1CCc2cc(OC)c(OC)cc2C1`, for which the composite z-score in test [1] is 0.0104; in test [2] it was 0.366; in [3], -0.0004; in test [4] it was 0.525; in [5], 1.36; in test [6], 1.04. Moreover, the composite z-score in test [7] was 1.32; in [9], 0.411; in test [10], -0.271; in test [11], 1.52; in test [15], 2.45; in test [17] it was -0.0616. The composite z-score in test [18] was 1.55; in [19] it was 1.06; in test [20] it was 0.122. The z-score in test [8] is -0.994 (inactive); in test [12], 0.47 (inactive); in [13], 0.511 (inactive); in [14], 1.23 (inactive); in test [16], -0.617 (inactive).

The values above are taken from PubChem BioAssay.
